Assay [1] is described as follows: qHTS Assay for Lipid Storage Modulators (AID 1519; calls by dose curve; on activity change, negative = inhibition: on the % scale 0 is the no-effect control and ±100 the full control effect). The conditions noted are these: Drosophila S3 cells, BODIPY lipid droplet/cell ratio, laser cytometry, cells loaded with oleic acid; for activity change, negative = inhibition: at 57.5 µM (top of the series). The method in brief:
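Cells seeded at 5,000 per well were treated with compounds over a concentration series and loaded with oleic acid (400 uM, as added). Lipid droplet fluorescence (488 nm excitation, 500-530 nm channel) was read by laser-scanning cytometry and normalized to 20 uM Triacsin C.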

Assay [2] addresses Ubiquitin carboxyl-terminal hydrolase 1 (Homo sapiens) (UniProt O94782). As to the kind of experiment: Inhibitors of USP1/UAF1: Pilot qHTS (AID 504865).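 Further: rhodamine fluorescence freed from ubiquitin-rhodamine substrate followed over time; top concentration of the series differs between compounds; on the % scale 0 is the no-effect control and ±100 the full control effect; nearly all actives have a fitted effect of over 35% in size.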 As to conditions: purified USP1/UAF1, Ub-rhodamine cleavage fluorescence; series mostly up to 114 µM. The method, boiled down:
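Kinetic fluorescence assay: 1nM USP1/UAF1, 15 min compound preincubation, then 150nM Ub-Rho; 480/540 nm.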

The target of assay [3] is ATP-dependent 6-phosphofructokinase (Trypanosoma brucei brucei) (UniProt O15648). Put plainly: qHTS Assay to Find Inhibitors of T. brucei phosphofructokinase: hit validation (AID 492961).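 Further: luminescence reports ADP formed as PFK phosphorylates fructose-6-phosphate with ATP; on the % scale 0 is the no-effect control and ±100 the full control effect.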 The conditions noted are these: T. brucei PFK, ADP-Glo luminescence; series mostly up to 24.3 µM. The method in brief: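 Reaction: 0.1 M triethanolamine pH 8.0, 5 mM MgCl2, F6P 0.5 mM, ATP 0.1 mM, PFK 1.25 nM, 45 min RT. Read-out: ADP-Glo luminescence. Analysis: concentration-response fits, classed by r2 and efficacy.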

Assay [4] deals with Luciferin 4-monooxygenase (Photinus pyralis) (UniProt P08659). Put plainly: Biochemical firefly luciferase enzyme assay for NPC (AID 624030). Further: nearly all actives have a fitted effect of over 70% in size. Further: potency means the concentration at half of the fitted maximal effect.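 On activity change, negative = inhibition: purified P. pyralis luciferase at 10 nM with luciferin and ATP substrate; 0% = DMSO and -100% = full luciferase inhibition by PTC124 control.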 The conditions noted are these: purified P. pyralis luciferase, luminescence, 5 min; series mostly up to 24.9 µM. The method in brief:
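Counter-screen for direct inhibition of the luciferase enzyme by approved-drug library compounds, run at 10 nM enzyme in 50 mM Tris acetate (final). Luminescence was read within 5 min of enzyme-buffer addition and normalized to PTC124 versus DMSO (0%).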

Assay [5] can be described thus: qHTS profiling for inhibitors of Plasmodium falciparum proliferation (AID 504749).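 Further: 0% = DMSO vehicle and full inhibition = artemisinin control; nearly all actives have a fitted effect of over 60% in size.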 As to conditions: P. falciparum in erythrocytes, SYBR Green DNA, 72 h, at 28.7 µM (top of the series). The method in brief: (§1)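 P. falciparum-infected erythrocytes (0.3% parasitemia, 2.5% hematocrit final) were exposed to compounds for 72 h at 37 C in 5% CO2, then lysed with SYBR Green buffer overnight at room temperature; parasite DNA fluorescence was normalized to artemisinin and DMSO controls.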

Another assay has as its system 3D7. The description is as above. The conditions noted are these: P. falciparum in erythrocytes, SYBR Green DNA, 72 h; series mostly up to 12.8 µM. The method in brief:
as §1

The test system of a further assay is C2A. The description is as above. The conditions noted are these: P. falciparum in erythrocytes, SYBR Green DNA, 72 h; series mostly up to 12.8 µM. The method in brief: as §1
The next assay concerns CP201. The assay is described as above. As to conditions: P. falciparum in erythrocytes, SYBR Green DNA, 72 h; series mostly up to 12.8 µM. The method, boiled down:
as §1

The next assay relates to CP211. The assay is described as above. The conditions noted are these: P. falciparum in erythrocytes, SYBR Green DNA, 72 h; series mostly up to 12.8 µM. The method in brief:
as §1

A further assay concerns CP237. The assay is described as above. The conditions noted are these: P. falciparum in erythrocytes, SYBR Green DNA, 72 h; series mostly up to 12.8 µM. The method, boiled down:
as §1

A further assay has as its system CP252. The assay is described as above. As to conditions: P. falciparum in erythrocytes, SYBR Green DNA, 72 h; series mostly up to 12.8 µM. The method in brief: as §1
The test system of a further assay is CP262. The description is as above. The conditions noted are these: P. falciparum in erythrocytes, SYBR Green DNA, 72 h; series mostly up to 12.8 µM. The method in brief:
as §1

The next assay deals with CP268. Described as above. As to conditions: P. falciparum in erythrocytes, SYBR Green DNA, 72 h; series mostly up to 12.8 µM. The method, boiled down:
as §1

A further assay has as its system CP305. Described as above. As to conditions: P. falciparum in erythrocytes, SYBR Green DNA, 72 h; series mostly up to 12.8 µM. The method, boiled down: as §1
The next assay relates to CP315. Described as above. The conditions noted are these: P. falciparum in erythrocytes, SYBR Green DNA, 72 h; series mostly up to 12.8 µM. The method, boiled down: as §1
For another assay, the system named is CP329. The description is as above. As to conditions: P. falciparum in erythrocytes, SYBR Green DNA, 72 h; series mostly up to 12.8 µM. The method in brief: as §1
The next assay has as its system HB3. Described as above. The conditions noted are these: P. falciparum in erythrocytes, SYBR Green DNA, 72 h; series mostly up to 12.8 µM. The method, boiled down:
as §1

Another assay concerns JCK. The description is as above. The conditions noted are these: P. falciparum in erythrocytes, SYBR Green DNA, 72 h; series mostly up to 12.8 µM. The method in brief: as §1
A further assay relates to PAD. The description is as above. The conditions noted are these: P. falciparum in erythrocytes, SYBR Green DNA, 72 h; series mostly up to 12.8 µM. The method in brief:
as §1

In another assay the test system is PC49. Described as above. The conditions noted are these: P. falciparum in erythrocytes, SYBR Green DNA, 72 h; series mostly up to 12.8 µM. The method, boiled down:
as §1

Where [6] appears, read: measured here: cell count channel max response.
The mark [7] stands for this setting: measured here: lipid channel max response.

Each structure is given as a SMILES string. Records with an inconclusive call do not appear. The source made the active and inactive calls. Unless noted, the call rests on the fitted dose curve; in most records, active means well fitted curve in the direction sought with a large enough effect; inconclusive means small, poorly fitted or top-dose-only effect, or another doubt; inactive means no such curve, though single readings can be large; an effect the other way counts as inactive or inconclusive.

Ubiquitin carboxyl-terminal hydrolase 1 (Homo sapiens), sequence (O94782 whole entry, looked up): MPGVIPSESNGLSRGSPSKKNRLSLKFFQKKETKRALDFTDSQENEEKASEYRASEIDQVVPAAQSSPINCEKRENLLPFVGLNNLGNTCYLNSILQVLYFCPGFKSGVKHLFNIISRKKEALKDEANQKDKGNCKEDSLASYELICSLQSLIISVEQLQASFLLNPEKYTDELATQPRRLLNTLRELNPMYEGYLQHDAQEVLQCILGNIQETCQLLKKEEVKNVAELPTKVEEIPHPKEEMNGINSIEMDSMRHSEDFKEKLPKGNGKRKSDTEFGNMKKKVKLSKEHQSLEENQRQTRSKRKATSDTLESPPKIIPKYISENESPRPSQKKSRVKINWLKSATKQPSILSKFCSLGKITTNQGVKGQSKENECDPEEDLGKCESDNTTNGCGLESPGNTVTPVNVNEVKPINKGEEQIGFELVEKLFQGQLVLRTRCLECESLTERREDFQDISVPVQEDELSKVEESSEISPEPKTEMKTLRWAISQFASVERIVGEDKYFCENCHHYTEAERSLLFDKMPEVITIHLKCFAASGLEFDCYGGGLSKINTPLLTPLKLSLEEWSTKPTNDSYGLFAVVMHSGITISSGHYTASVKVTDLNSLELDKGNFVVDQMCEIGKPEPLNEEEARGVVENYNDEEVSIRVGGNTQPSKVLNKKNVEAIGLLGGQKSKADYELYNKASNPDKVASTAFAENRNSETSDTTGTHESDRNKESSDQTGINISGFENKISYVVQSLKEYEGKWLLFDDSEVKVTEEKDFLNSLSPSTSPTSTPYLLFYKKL
ATP-dependent 6-phosphofructokinase (Trypanosoma brucei brucei), sequence (O15648 whole entry, looked up): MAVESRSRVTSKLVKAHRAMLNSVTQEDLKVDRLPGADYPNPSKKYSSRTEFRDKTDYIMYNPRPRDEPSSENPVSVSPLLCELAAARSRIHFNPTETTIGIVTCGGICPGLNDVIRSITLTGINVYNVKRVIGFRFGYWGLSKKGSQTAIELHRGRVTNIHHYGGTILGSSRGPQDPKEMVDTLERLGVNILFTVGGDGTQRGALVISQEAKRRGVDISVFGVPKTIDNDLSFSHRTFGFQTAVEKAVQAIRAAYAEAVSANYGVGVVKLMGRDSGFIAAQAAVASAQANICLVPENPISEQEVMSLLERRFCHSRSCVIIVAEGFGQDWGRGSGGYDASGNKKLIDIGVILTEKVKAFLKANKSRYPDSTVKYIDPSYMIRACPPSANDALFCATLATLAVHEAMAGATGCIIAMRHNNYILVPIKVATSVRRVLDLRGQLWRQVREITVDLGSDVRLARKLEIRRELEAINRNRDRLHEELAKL
Luciferin 4-monooxygenase (Photinus pyralis), sequence (P08659 whole entry, looked up): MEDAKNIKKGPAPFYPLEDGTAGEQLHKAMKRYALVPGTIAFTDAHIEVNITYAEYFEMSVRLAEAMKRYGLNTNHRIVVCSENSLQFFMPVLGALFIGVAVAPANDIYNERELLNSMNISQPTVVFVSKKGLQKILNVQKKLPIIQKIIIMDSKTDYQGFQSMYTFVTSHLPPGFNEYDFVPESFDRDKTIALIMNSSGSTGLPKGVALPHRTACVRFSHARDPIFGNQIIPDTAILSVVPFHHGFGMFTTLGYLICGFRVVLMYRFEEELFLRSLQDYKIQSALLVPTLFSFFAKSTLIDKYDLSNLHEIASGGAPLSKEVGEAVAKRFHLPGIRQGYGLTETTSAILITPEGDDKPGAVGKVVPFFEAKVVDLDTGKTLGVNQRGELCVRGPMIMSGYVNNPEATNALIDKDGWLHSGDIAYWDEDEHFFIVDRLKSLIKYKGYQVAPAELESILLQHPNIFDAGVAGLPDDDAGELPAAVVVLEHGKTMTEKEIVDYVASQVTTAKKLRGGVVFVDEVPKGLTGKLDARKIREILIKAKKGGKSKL

On to `COc1ccc(-c2cc(=O)c3c(O)cc(O)cc3o2)cc1`, for which the activity change, negative = inhibition in assay [1] was 14.6% (inactive). The max response in assay [1] (setting [6]) amounted to 4.93%; in assay [1] (setting [7]), 23.2%. In assay [2], the Potency entry is “inactive”.

With `Cc1cc(=O)oc2cc(O[C@@H]3O[C@H](C(=O)O)[C@@H](O)[C@H](O)[C@H]3O)ccc12`, in assay [1], the activity change, negative = inhibition is 7.88% (inactive). For the same compound, the results for the max response in [1] (setting [6]) and in assay [1] (setting [7]) were 8.78% and 16.3%, respectively. Moreover, the Potency entry in assay [2] was “inactive”.

For the compound `N[C@H](CO)Cc1cnc[nH]1`, the activity change, negative = inhibition in assay [1] was 3.9% (inactive). Also, the max response in [1] (setting [6]) stood at 11.7%; in assay [1] (setting [7]), 15.8%. For the same compound, the Potency entry in assay [2] is “inactive”.

In the case of `CC(C)Oc1ccc2c(=O)cc(-c3ccccc3)oc2c1`, the activity change, negative = inhibition in assay [1] is 14.1% (inactive). The max response in assay [1] (setting [6]) stood at 14.7%; in assay [1] (setting [7]), 29.4%. The compound was classed as inactive in [3]. For the same compound, the Potency in assay [4] is 809 nM (active). In [5] (parasite line A), the activity, negative = inhibition is -21.9% (inactive). For the same compound, the Potency result with 3D7, in the assay on C2A, with CP201, in the assay on CP211, in the assay on CP237 and in the assay with CP252 was “inactive” each time. Moreover, the Potency entry in the assay on CP262, in the assay on CP268, in the assay on CP305, in the assay with CP315, in the assay with CP329 and in the assay with HB3 was “inactive” each time. In addition, the Potency entry in the assay on JCK, in the assay with PAD and in the assay with PC49 was “inactive” in each case.

In the case of `C#C[C@]1(O)CCC2C3CCC4=CC(=O)CCC4C3CC[C@@]21C` (stereo partly specified), the activity change, negative = inhibition in assay [1] was 3.02% (inactive). Moreover, the figures for the max response in assay [1] (setting [6]) and in [1] (setting [7]) were 2.28% and 5.87%, respectively. Besides, the compound was classed as inactive in [3]. In addition, the Potency entry in assay [2] and in assay [4] was “inactive” in each case.

Turning to `CC1=CC(=O)[C@@H]2C[C@H]1C2(C)C`, the activity change, negative = inhibition in assay [1] is 4.82% (inactive). Also, the max response in [1] (setting [6]) is -1.97%; in [1] (setting [7]), -0.655%. The Potency result in [2] is “inactive”.

In the case of `CCC1OC(=O)CC(O)C(C)[C@@H](O[C@@H]2OC(C)[C@H](O[C@@H]3C[C@@](C)(O)C(O)C(C)O3)C(N(C)C)C2O)[C@H](CC=O)CC(C)C(=O)/C=C/C(C)=C/[C@@H]1COC1OC(C)C(O)C(OC)[C@@H]1OC` (stereo partly specified), the activity change, negative = inhibition in [1] was 0.0526% (inactive). For the same compound, the max response in assay [1] (setting [6]) was -1.62%; in assay [1] (setting [7]), 4.9%. In assay [3], the result was inactive. In addition, the Potency entry (in assay [2]; in assay [4]; with JCK; in the assay with PC49) was “inactive” each time.

`C[C@@]12CCC(=O)C=C1C=CC1C2CC[C@]2(C)C1CC[C@@]21CCC(=O)O1` (stereo partly specified): the activity change, negative = inhibition in [1] is 7.74% (inactive). In addition, the max response in assay [1] (setting [6]) was determined as 3.63%; in assay [1] (setting [7]) it was 12.9%. Further, the compound was called inactive in assay [3]. In addition, the Potency entry (in [2]; in assay [4]; with 3D7; with CP201; with CP211; in the assay on CP237) was “inactive” each time. In addition, the Potency result in the assay on CP252, in the assay with CP262, with CP268, in the assay on CP305, in the assay on CP315 and in the assay with CP329 was “inactive” each time. Moreover, the Potency result in the assay with HB3, in the assay with JCK, in the assay on PAD and in the assay on PC49 was “inactive” in each case. In assay [5] (parasite line B), the activity, negative = inhibition is -24.2% (inactive).

With `C[C@@]12C=CC(=O)C=C1CCC1C3CC(O)[C@@](O)(C(=O)CO)[C@]3(C)CC(O)[C@]12F` (stereo partly specified), the activity change, negative = inhibition in assay [1] was 10.8% (inactive). The max response is 11.4% in assay [1] (setting [6]) and 25.4% in [1] (setting [7]). The result in assay [3] was inactive. Also, the Potency entry (in [2]; in assay [4]; in the assay with 3D7; in the assay with C2A; with CP201; in the assay with CP211) was “inactive” each time. Also, the Potency result in the assay on CP237, in the assay on CP252, in the assay on CP262, in the assay with CP268, with CP305 and in the assay on CP315 was “inactive” throughout. The Potency result in the assay on CP329, in the assay on HB3, in the assay with JCK, in the assay with PAD and with PC49 was “inactive” each time. Also, in assay [5] (parasite line A), the activity, negative = inhibition is 5.41% (inactive).

With `O=C(O)C1OC(O)C(O)C(O)C1O` (stereo unspecified), the activity change, negative = inhibition in assay [1] was -3.53% (inactive). Besides, the max response in [1] (setting [6]) is -1.15%; in assay [1] (setting [7]) it was -5.5%. For the same compound, in assay [2], the Potency entry was “inactive”.

Consider `O=C(O)C1=C[C@@H](O)[C@@H](O)[C@H](O)C1`, for which the activity change, negative = inhibition in assay [1] is 5.96% (inactive). For the same compound, the results for the max response in assay [1] (setting [6]) and in assay [1] (setting [7]) were 13.7% and 21.4%, respectively. Moreover, the Potency result in assay [2] was “inactive”.

For the compound `O=C(O)C1(O)C[C@H](O)C(O)[C@@H](O)C1` (stereo partly specified), the activity change, negative = inhibition in assay [1] is -0.572% (inactive). Moreover, the figures for the max response in assay [1] (setting [6]) and in assay [1] (setting [7]) were -6.02% and -7.19%, respectively. The Potency result in assay [2] was “inactive”.

(Values after PubChem BioAssay (NCATS).)
